Assay results reported in PubChem BioAssay (NCI).
About 83,000 compounds went through this panel and 20% of them were active in at least one assay; those are over-represented in the sample as a whole.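 Note: values are percent growth. 100 is the growth of untreated cells, values between 100 and 0 indicate rising inhibition; between -100 and 0 indicates cell death.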 A number with no mark means an inactive call. Active and inactive are the calls of the source. The calls were made as follows: active = growth percent below 10; inactive = the rest.

system: U251 CNS; assay: NCI-60 one-dose screen, 48 h (100 = growth as untreated, 0 = no growth, -100 = all killed); details: 10 µM unless noted

| Structure (SMILES) | growth |
| --- | --- |
| CC(C)c1ccc(NC(=O)Nc2ccc(NC(=O)c3ccccc3N)cc2)cc1 | 35.6% |
| O=C(/C=C/c1cccc(Cl)c1)c1cccc(OCCCCOc2cccc(C(=O)/C=C/c3cccc(Cl)c3)c2)c1 | 68.7% |
| CC(C)c1ccc(C(=O)Nc2sc3cc(O)ccc3c2C#N)cc1 | 29.2% |
| COC(=O)/C(CCC=C(C)C)=C1\[C@@H](OC(C)=O)C[C@@]2(C)[C@H]1CC(=O)[C@H]1[C@@]3(C)CCC(N4CCCC4)[C@@H](C)[C@@H]3CC[C@@]12C (stereo not given in full) | 101% |
| C/C(=C(\c1ccc(OCCN2CCCCCC2)cc1)c1ccc(OC(=O)Cc2ccccc2)cc1)c1ccc(Cl)cc1 | 8.22% (active) |
| O=C(Cn1nnc2ccccc21)N/N=C/c1ccccc1F | 97.1% |
| CCN(CC)CCOc1nc2c3ccc(Cl)cc3nn2c2ccccc12 | 16.4% |
| COc1ccc(NC(=O)c2ccc(C(=O)Nc3ccc(OC)cc3OC)cc2)c(OC)c1 | 46.3% |
| NC(=O)OCCn1cc(-c2nc(-c3c[nH]c4ncccc34)cs2)c2ccccc21 | 20% |
| CCOC(=O)c1c(-c2ccc(Cl)cc2)c(C#N)c2c(C#N)c(N)nn2c1N | 66.4% |
| CCOC(=O)c1c(C)nc2ccccc2c1/C=C/c1ccc(OC)cc1 | 79.8% |
| O=C(/C=C/C12c3ccccc3C(c3ccccc31)C1C(=O)NC(=O)C12)c1ccccn1 (stereo not given) | -28.9% (active) |
| Cn1c(/C=C/[N+](=O)[O-])cc2ccccc21 | -72.1% (active) |
| COc1ccc(C2=Nc3c/c(=C\c4c(O)[nH]c5cc(Cl)ccc45)ccc3=N2)cc1 | 74.3% |
| O=C1/C(=C/c2ccc(C(F)(F)F)cc2)COc2ccc(O)c(O)c21 | -50.6% (active) |
| O=C(O)c1cccc(N/C=C/C(=O)c2cc3cc(Br)ccc3oc2=O)c1 | 96.9% |
| COc1cc(-c2nc(SCCC(C)C)nc(N3CCOCC3)c2C#N)cc(OC)c1OC | 5.83% (active) |
| C/C(C=O)=C\c1ccc2c(c1)OCO2 | 107% |
| COc1cc(C(=O)c2c(-c3ccccc3)oc3c(OC)cccc23)cc(OC)c1O | 18.8% |
| Cc1c2cnccc2c(C)c2c1c1cc(C3OCCCO3)ccc1n2C | -1.98% (active) |

| Structure (SMILES) | growth |
| --- | --- |
| Cc1cc2oc(=O)cc(CP(=O)(O)O)c2cc1O | 98.5% |
| Cc1cc2nc3c4ccccc4n(CCN(C)C)c3nc2cc1C | 15.7% |
| COc1cc2c(cc1O)[C@@]1(C)[C@H](c3ccccc3Br)OC(=O)N1CC2 | 89.3% |
| C[Se]C(=O)CC1=C2C=C(F)C=CC2/C(=C\c2ccc(S(C)=O)cc2)C1C (stereo not given) | -36.3% (active) |
| CCCCCCNc1nc(NCCCCCC)c2[nH]c(NCCCCCC)nc2n1 | -32.8% (active) |
| CCN(CC)CCN(CCN(CC)CC)c1ccccc1 | 98.2% |
| O=C(CSc1nc2ccc([N+](=O)[O-])cc2[nH]1)Nc1ccc(Br)cc1 | 36.3% |
| COc1ccc(/C(C)=C(\c2ccc(Cl)cc2)c2ccc(OCCN3CCCC3)cc2)cc1 | 19.4% |
| COc1cc2c(c(OC)c1OC)C(=O)N[C@@H]1[C@@H](O)[C@@H](O)[C@H](O)C[C@@H]21 | 98.9% |
| O=C1NC(=O)c2c1c1c3ccccc3[nH]c1c1oc3cc(Br)ccc3c21 | 65.5% |
| CC(C)CCSc1nc(Nc2ccccc2)c(C#N)c(-c2ccccc2)n1 | 2.98% (active) |
| O=C(/C=C/c1ccccc1)Nc1ncc(Cc2ccccc2)s1 | 9.07% (active) |
| C#CCn1cnc2c(Nc3cccc(NC(=O)CCl)c3)ncnc21 | 19.1% |
| C/C(=N\Nc1nc(C)cs1)c1cc2ccccc2o1 | 94% |
| CC(=O)N(Cc1ccccc1)c1nc2ccc(O)c(CN(C)C)c2s1 | 96.2% |
| Nc1c(C(=O)Nc2ccccn2)sc2nc3c(cc12)C(O)CCC3 (stereo not given) | 19% |
| N#C/C(=C\c1ccc(Br)cc1)c1cc2ccccc2[nH]1 | 95.1% |
| COc1ccc(-c2ccc(-c3ccc(C(=N)N)cn3)s2)cc1 | 15.3% |
| C=CCn1c(SCC(=O)Nc2ccc(C(=O)/C=C/c3ccc(OC)cc3)cc2)nnc1-c1ccccc1 | 98.1% |
| Fc1ccc(COc2ccc(Nc3ncnc4sc5c(c34)CCCC5)cc2)cc1 | 90.8% |

system: PC-3 prostate; assay: as above; details: 10 µM unless noted

| Structure (SMILES) | growth |
| --- | --- |
| CC(C)c1ccc(NC(=O)Nc2ccc(NC(=O)c3ccccc3N)cc2)cc1 | 47.6% |
| O=C(/C=C/c1cccc(Cl)c1)c1cccc(OCCCCOc2cccc(C(=O)/C=C/c3cccc(Cl)c3)c2)c1 | 92.2% |
| CC(C)c1ccc(C(=O)Nc2sc3cc(O)ccc3c2C#N)cc1 | 58.6% |
| COC(=O)/C(CCC=C(C)C)=C1\[C@@H](OC(C)=O)C[C@@]2(C)[C@H]1CC(=O)[C@H]1[C@@]3(C)CCC(N4CCCC4)[C@@H](C)[C@@H]3CC[C@@]12C (stereo not given in full) | 89.1% |
| C/C(=C(\c1ccc(OCCN2CCCCCC2)cc1)c1ccc(OC(=O)Cc2ccccc2)cc1)c1ccc(Cl)cc1 | 41.9% |
| O=C(Cn1nnc2ccccc21)N/N=C/c1ccccc1F | 96% |
| CCN(CC)CCOc1nc2c3ccc(Cl)cc3nn2c2ccccc12 | 34.1% |
| COc1ccc(NC(=O)c2ccc(C(=O)Nc3ccc(OC)cc3OC)cc2)c(OC)c1 | 75.9% |
| NC(=O)OCCn1cc(-c2nc(-c3c[nH]c4ncccc34)cs2)c2ccccc21 | 33.2% |
| CCOC(=O)c1c(-c2ccc(Cl)cc2)c(C#N)c2c(C#N)c(N)nn2c1N | 59.3% |
| CCOC(=O)c1c(C)nc2ccccc2c1/C=C/c1ccc(OC)cc1 | 60.2% |
| O=C(/C=C/C12c3ccccc3C(c3ccccc31)C1C(=O)NC(=O)C12)c1ccccn1 (stereo not given) | 16.3% |
| Cn1c(/C=C/[N+](=O)[O-])cc2ccccc21 | 7.59% (active) |
| COc1ccc(C2=Nc3c/c(=C\c4c(O)[nH]c5cc(Cl)ccc45)ccc3=N2)cc1 | 43.3% |
| O=C1/C(=C/c2ccc(C(F)(F)F)cc2)COc2ccc(O)c(O)c21 | -36.1% (active) |
| O=C(O)c1cccc(N/C=C/C(=O)c2cc3cc(Br)ccc3oc2=O)c1 | 93.8% |
| COc1cc(-c2nc(SCCC(C)C)nc(N3CCOCC3)c2C#N)cc(OC)c1OC | 62.3% |
| C/C(C=O)=C\c1ccc2c(c1)OCO2 | 104% |
| COc1cc(C(=O)c2c(-c3ccccc3)oc3c(OC)cccc23)cc(OC)c1O | 23.5% |
| Cc1c2cnccc2c(C)c2c1c1cc(C3OCCCO3)ccc1n2C | 2.08% (active) |

| Structure (SMILES) | growth |
| --- | --- |
| Cc1cc2oc(=O)cc(CP(=O)(O)O)c2cc1O | 94.9% |
| Cc1cc2nc3c4ccccc4n(CCN(C)C)c3nc2cc1C | 12.9% |
| COc1cc2c(cc1O)[C@@]1(C)[C@H](c3ccccc3Br)OC(=O)N1CC2 | 71.3% |
| C[Se]C(=O)CC1=C2C=C(F)C=CC2/C(=C\c2ccc(S(C)=O)cc2)C1C (stereo not given) | 20.4% |
| CCCCCCNc1nc(NCCCCCC)c2[nH]c(NCCCCCC)nc2n1 | 18.7% |
| CCN(CC)CCN(CCN(CC)CC)c1ccccc1 | 87.4% |
| O=C(CSc1nc2ccc([N+](=O)[O-])cc2[nH]1)Nc1ccc(Br)cc1 | 44.1% |
| COc1ccc(/C(C)=C(\c2ccc(Cl)cc2)c2ccc(OCCN3CCCC3)cc2)cc1 | 32.7% |
| COc1cc2c(c(OC)c1OC)C(=O)N[C@@H]1[C@@H](O)[C@@H](O)[C@H](O)C[C@@H]21 | 96.5% |
| O=C1NC(=O)c2c1c1c3ccccc3[nH]c1c1oc3cc(Br)ccc3c21 | 42.3% |
| CC(C)CCSc1nc(Nc2ccccc2)c(C#N)c(-c2ccccc2)n1 | 68.8% |
| O=C(/C=C/c1ccccc1)Nc1ncc(Cc2ccccc2)s1 | 23.4% |
| C#CCn1cnc2c(Nc3cccc(NC(=O)CCl)c3)ncnc21 | 28.6% |
| C/C(=N\Nc1nc(C)cs1)c1cc2ccccc2o1 | 70.2% |
| CC(=O)N(Cc1ccccc1)c1nc2ccc(O)c(CN(C)C)c2s1 | 90.2% |
| Nc1c(C(=O)Nc2ccccn2)sc2nc3c(cc12)C(O)CCC3 (stereo not given) | 16.3% |
| N#C/C(=C\c1ccc(Br)cc1)c1cc2ccccc2[nH]1 | 84.7% |
| COc1ccc(-c2ccc(-c3ccc(C(=N)N)cn3)s2)cc1 | 65.5% |
| C=CCn1c(SCC(=O)Nc2ccc(C(=O)/C=C/c3ccc(OC)cc3)cc2)nnc1-c1ccccc1 | 67.1% |
| Fc1ccc(COc2ccc(Nc3ncnc4sc5c(c34)CCCC5)cc2)cc1 | 72.2% |
